Compound activity (PubChem BioAssay)
TSHR antag – human thyrotropin receptor antagonism; 330,000 tested, 0.2% active; activity change, negative = inhibition, % at 11.5 µM; TSHR-expressing cells, TSH-stimulated cAMP HTRF, 2 h; hits give low values;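 active means activity change below a set negative limit, meaning inhibition stronger than a set level, cut at about -70% in these data; inconclusive means activity change between two set negative limits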
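Freshly harvested TSHR cells receive pin-tooled compound, then EC80 TSH at 4nM final. After 2 hours at 37 deg C, antibody in lysis buffer and cAMP-d2 are added; 30 minutes at ambient temperature precede the HTRF read.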
Coupling enz – inhibits coupling enzyme system, counter-screen for aldolase hits. activity change, negative = inhibition, % at 58.2 µM, hits read low. 290,000 tested, 0.67% active. coupling enzyme system counterscreen, AmpLite Red fluorescence. AID 2472; in the data active means activity change below about -30%
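Coupling enzymes only (glyceraldehyde-3-phosphate) + compound, at 57.5 uM final, 10 min RT; add substrate/coupling/AmpLite Red mix, 20 min RT; fluorescence ex 525/em 598 nm. Actives flag coupling-system interference.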
Gal4-VP16 FLuc – Gal4-VP16 reporter inhibition counter-screen; 310,000 tested, 3.5% active; Drosophila S2 Gal4-VP16 UAS-luciferase, luminescence, 20 h; AID 2546; Potency, µM (top dose mostly 53.6 µM), inactives show at the highest dose activity, negative = inhibition, actives largely listed as inhibitors;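 further: Gal4-VP16 expression switched on by copper sulfate through the metallothionein promoter; potency means the concentration at half of the fitted maximal effect; nearly all actives have a fitted effect of over 50% in size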
ELG1 DNA repair – blocks ELG1-dependent DNA repair in HEK293T cells; HEK293T ELG1-luciferase reporter, luminescence, 16 h; DNA damage induced by 5-fluorouridine; Potency, µM (doses to about 46.1 µM), inactives show at the top dose activity change, negative = inhibition, hits mostly inhibitors; 330,000 tested, 2.3% active; AID 504467; further: potency means the concentration at half of the fitted maximal effect; nearly all actives have a fitted effect of over 55% in size
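Quantitative HTS, concentration-response format. 2,000 cells/well co-treated with 5-fluorouridine and compound, 16 hr in 5% CO2 at 37 °C; ONE-Glo luminescence read after 30 min.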
RORg inh – inhibitors of mouse ROR gamma transcriptional activity. P51450. Drosophila S2 Gal4-RORgamma UAS-luciferase reporter, 20 h. Potency, µM (titrated, usually from 53.6 µM), inactives show at the highest dose activity change, negative = inhibition, usual class: inhibitors. 310,000 tested, 5.4% active. AID 2551; further: potency means the concentration at half of the fitted maximal effect; nearly all actives have a fitted effect of over 60% in size
Target sequence (P51450 whole entry, looked up, the tested form may be a part): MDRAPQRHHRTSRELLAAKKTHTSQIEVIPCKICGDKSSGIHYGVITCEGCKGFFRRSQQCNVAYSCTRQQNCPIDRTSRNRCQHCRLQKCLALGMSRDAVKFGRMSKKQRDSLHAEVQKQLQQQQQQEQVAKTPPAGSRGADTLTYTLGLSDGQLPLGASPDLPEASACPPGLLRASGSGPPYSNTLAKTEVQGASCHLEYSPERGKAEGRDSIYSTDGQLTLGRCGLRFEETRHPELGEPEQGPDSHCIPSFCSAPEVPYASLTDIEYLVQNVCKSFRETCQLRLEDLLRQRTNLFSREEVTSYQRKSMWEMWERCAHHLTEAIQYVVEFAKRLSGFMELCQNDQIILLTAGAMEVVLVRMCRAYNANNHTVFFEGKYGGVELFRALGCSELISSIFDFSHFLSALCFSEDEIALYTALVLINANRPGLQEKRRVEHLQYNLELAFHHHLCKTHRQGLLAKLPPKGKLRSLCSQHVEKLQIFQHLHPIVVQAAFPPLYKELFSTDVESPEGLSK
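ROR gamma transcriptional activity was tracked as Gal4-UAS luciferase output in stably transfected Drosophila Schneider cells, with compound added 1 hr before 700 uM copper sulfate induction and a 20 hr ambient-temperature incubation.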
* marks the source's active call; other numbers are inactive results; ? = inconclusive; . = no result shown. Sampled rows, rich in hits. Any-hit rate of the full collection: about 8%. Unless noted, the call rests on the fitted dose curve; in most records, active means well fitted curve in the direction sought with a large enough effect; inconclusive means small, poorly fitted or top-dose-only effect, or another doubt; inactive means no such curve, though single readings can be large; an effect the other way counts as inactive or inconclusive. On the % scale 0 is the no-effect control and ±100 the full control effect.

SMILES | TSHR antag | Coupling enz | Gal4-VP16 FLuc | ELG1 DNA repair | RORg inh
CCOc1ccc(CCNC(=O)c2ccc(Cl)c(S(=O)(=O)N3CCOCC3)c2)cc1OCC | -27 | . | . | 16µM* | .
CC1=NN(c2ccccc2C(=O)O)C(=O)C1N=Nc1ccccc1 (stereo not given) | -14 | -1 | -9% | 3% | 26%
Cc1cccc(Nc2c3c(nc4ccccc24)CCC3)c1 | -6 | 0 | ? | 21µM* | 7.1µM*
COc1ccc2[nH]c(-c3ccc(C)cc3)cc(=O)c2c1 | -8 | -4 | 7.9µM* | ? | 10µM*
CCCCN(C(=O)c1cc2c(s1)CCC2)c1c(N)n(CCC)c(=O)[nH]c1=O | 11 | . | . | 5% | .
C[C@@H]1CNCCN1S(=O)(=O)c1cccc2cnccc12 | . | 5 | 25µM* | . | ?
CCCSc1nnc2n(C)c(=O)c3c4c(sc3n12)CCC4 | -13 | 5 | 4% | -3% | ?
O=[N+]([O-])c1ccc2nc(-c3ccc(Cl)cc3)n(OCc3ccccc3)c2c1 | -3 | -3 | ? | ? | 24%
CC1Sc2ccc(S(=O)(=O)N3CCC(C(=O)NCc4ccccc4)CC3)cc2NC1=O (stereo not given) | -2 | . | -10% | ? | ?
COc1cccc(CNC(=O)c2ccccc2NC(=O)C2=C(C)OCCS2)c1OC | 10 | 0 | -13% | 12µM* | 10%
CC(C)COc1ccc(CNC(=S)N/N=C/c2ccc([N+](=O)[O-])cc2)cc1 | 0 | -3 | 4.5µM* | ? | 1.4µM*
O=C(Cc1cccs1)NC1C(=O)N2C(C(=O)[O-])=C(C[n+]3ccccc3)CSC12 (stereo not given) | . | -2 | 2% | . | 6%
CCC(=O)Nc1nonc1-c1nc2ccccc2n1Cc1ccccc1 | -6 | 2 | 1% | ? | -43%
COc1ccc(-n2cnc3cc([N+](=O)[O-])ccc32)cc1 | 5 | 0 | 26% | -9% | 12%
Cc1ccc(C(=O)NCCSc2ccc(Cl)cc2)cc1S(=O)(=O)Nc1ccccc1 | ? | -6 | ? | 21µM* | -68%
Clc1ccc(COn2c(-c3ccccc3)nc3ccccc32)cc1 | 8 | -6 | ? | 10% | 10µM*
CC(=O)N1CCCc2cc(S(=O)(=O)N3CCCC(C)C3)ccc21 (stereo not given) | -5 | -2 | 20% | ? | -20%
CCc1nnc(NC(=O)CSc2nnc(-c3ccco3)o2)s1 | 7 | 0 | ? | 4% | 11µM*
COc1ccccc1CN1CCC2(CC1)CCN(C(=O)c1cccc(F)c1)CC2 | . | 3 | -4% | . | -29%
CCCC(=O)Nc1ccc2c(c1)nc(CN1CCCC1)n2C | -3 | 1 | -7% | 15% | 0%
CCCn1c(=O)c2c(nc3n2CCCN3Cc2ccccc2)n(C)c1=O | -8 | 0 | 1% | -5% | 24%
COc1cc2cc(CCOC(=O)c3ccco3)oc(=O)c2cc1OC | 15 | . | . | -7% | .
COc1ccc(-c2nc(CSCC(=O)NC3CCCC3)c(C)o2)cc1OC | 34 | -6 | 0% | 15µM* | -15%
O=C(Nc1ccc(CSc2ccccc2)cc1)c1ccco1 | -9 | . | ? | ? | -14%
COc1ccc(OC/C(O)=C(\C#N)c2nc3ccccc3[nH]2)cc1 | 1 | 3 | -2% | 9% | -36%
SMILES | TSHR antag | Coupling enz | Gal4-VP16 FLuc | ELG1 DNA repair | RORg inh
CCC1=NN(C(=O)Cc2ccc([N+](=O)[O-])cc2)C(O)(C(C)(C)C)C1 (stereo not given) | 1 | 4 | -9% | 3% | 8.9µM*
COc1cccc(CC(=O)N2CCc3nc(-c4ccc(OC)cc4C)c4c(c3C2)CO[C@@H](c2ccccc2)C4)c1 | . | 1 | . | . | .
Cc1cccc2c1-c1sc(C(=O)Nc3nccs3)cc1CO2 | -10 | 1 | 5.6µM* | ? | 4.5µM*
COc1ccc(C(=O)c2ccc(O)cc2)c(O)c1O | . | -10 | -12% | . | -24%
O=C(CSc1ccccc1)Nc1nnc(C2CC2)s1 | 14 | 1 | -2% | 5% | -2%
COc1ccc2ccccc2c1/C=N/NC(=O)c1ccccc1F | 15 | -9 | -1% | 6% | -25%
COc1cc2[nH]c3c(=O)n(CCN(C(C)C)C(C)C)cnc3c2cc1OC | 7 | -45* | -6% | ? | -14%
O=C(COc1ccccc1)NNc1c2ccccc2nc2ccccc12 | ? | -6 | -12% | 21µM* | 13%
CC(C)(C)c1ccc(C(=O)Nc2cccnc2)cc1 | -13 | -2 | 1% | ? | ?
Cc1ccc(-n2c(=S)[nH]c3c(oc4ccccc43)c2=O)cc1C | 26 | 2 | 1.8µM* | ? | 1.4µM*
CCCOc1cccc(C(=O)NC(=S)Nc2ccccc2)c1 | -3 | 2 | ? | ? | 8.9µM*
Cc1ccc(CNC(=O)CSc2ncc(C(=O)Nc3ccccc3)c(=O)n2C)cc1 | 7 | . | . | ? | .
O=C(N/N=C\c1ccccn1)C1c2ccccc2Oc2ccccc21 | 10 | -2 | ? | 6% | 7.9µM*
Cc1nc(N2CCC(C)CC2)c2c(C)c(C(=O)Nc3ccccc3C(F)(F)F)sc2n1 | 13 | -6 | -8% | 15µM* | 4%
C=C(C)Cn1c(Sc2nc3ccccc3[nH]2)nc2c1c(=O)[nH]c(=O)n2C | 12 | 2 | -9% | 26µM* | 1%
Oc1ccc(/C=N/Nc2ccc(C(F)(F)F)cn2)cc1 | -1 | -3 | ? | ? | 4.5µM*
CCN(CC)CCCn1c2c(c(SCC(=O)Nc3ccccc3Cl)nc1=O)CCC2 | 8 | . | . | 4% | .
O=C(Nc1nnc(-c2ccc(Br)cc2)o1)c1cccc(N2C(=O)CCC2=O)c1 | -12 | . | . | 20% | .
Cc1c(NC(=O)Nc2cc(Cl)ccc2Cl)c(=O)n(-c2ccccc2)n1C | 0 | . | 3% | -13% | 18%
CCOc1ccc(Cn2c3ccc(OC)cc3c3nc4ccccc4nc32)cc1OC | 1 | -3 | ? | 1% | 13µM*
CC(=O)Nc1ccccc1/C=C/c1ccc2c(C)cc(C)c(O)c2n1 | 1 | 2 | 7.9µM* | -16% | 7.9µM*
C=CCn1c(SCC(=O)c2cccs2)nc2sc(CC)cc2c1=O | ? | 0 | ? | 21µM* | -16%
Cc1nc2sc3c(c2c(=O)o1)CC(C)(C)OC3 | 11 | 1 | -2% | -2% | 15%
